In PubChem BioAssay (NCI):
This is part of a sample that, as a whole, favours compounds with a hit. Of some 83,000 tested, about 20% had one in any assay.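 Values shown are percent growth following 48 h exposure of cells in 96-well plates to a single concentration of compound; below 10 was considered active.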 Calls of active or inactive are those of the source.

System: TK-10 renal
Assay: NCI-60 one-dose screen, 48 h (100 = growth as untreated, 0 = no growth, -100 = all killed)
Conditions: 10 µM unless noted

Row | SMILES | growth
1 | CCOC(=O)C(=Cc1cccc(Cl)c1)C(=O)OCC | 3.56% (active)
2 | O=C1NC(=O)c2c1c1c3ccccc3ccc1c1[nH]c3ccc(Br)cc3c21 | 36.8% (inactive)
3 | CC1(c2ccccc2O)NN=C(/N=C/c2cccc([N+](=O)[O-])c2)N1C(Cc1c[nH]c2ccccc12)C(=O)O (stereo not given) | 141% (inactive)
4 | COc1ccc(-c2nnc(-c3ccc4c(c3)nc(-c3ccncc3)n4C3CCCCC3)o2)cc1 | 75% (inactive)
5 | N#Cc1nn(-c2cc(=O)[nH]c3ccc(Cl)cc23)c(N)c1C#N | 105% (inactive)

System: ACHN renal
Assay: as above
Conditions: 10 µM unless noted

Row | SMILES | growth
6 | O=Cc1ccc([N+](=O)[O-])s1 | 90.8% (inactive)
7 | CC(C)(C)n1cc(-c2ccnc(NCCCNS(=O)(=O)c3ccc(F)cc3)c2)c(-c2cccc(F)c2)n1 | 61.4% (inactive)
8 | O=C1C(Cl)=C(Nc2ccc(O)cc2)C(=O)N1Cc1ccc(Cl)cc1 | 71.4% (inactive)
9 | COc1cc(CNC(=O)CCCC/C=C/C(C)C)ccc1OCc1nnc(Nc2ccc([N+](=O)[O-])cc2)o1 | 41.2% (inactive)
10 | O=C(N/N=C/c1ccc(F)cc1)c1ccc(C(F)(F)F)nc1Nc1cccc(C(F)(F)F)c1 | -3.72% (active)
11 | C=C(C)[C@@H]1CC[C@]2(C(=O)NCCNCCN)CC[C@]3(C)[C@H](CC[C@@H]4[C@@]5(C)C/C(=C/c6ccncc6)C(=O)C(C)(C)[C@@H]5CC[C@]43C)[C@@H]12 | 100% (inactive)
12 | O=C(COc1ccc(-c2nc3ccccc3[nH]2)cc1)N=Nc1c(O)[nH]c2ccc(Cl)cc12 | 97.6% (inactive)
13 | C/C(=N/O)c1ccc(F)cc1 | -10.4% (active)
14 | COc1ccc(C2=Nc3c/c(=C\c4c(O)[nH]c5ccc(Cl)cc45)ccc3=N2)cc1 | 70.1% (inactive)
15 | CCOC(=O)c1cnc2ccccc2c1Cl | 99.4% (inactive)
16 | CCCc1cc(NC)nc(S(=O)(=O)CC)n1 | 107% (inactive)
17 | COc1ccc(/C=C2\C(=O)N=C3N2NC(c2cc(Br)ccc2O)C=C(C)N3c2ccccc2)cc1 (stereo not given) | 99% (inactive)
18 | O=S(=O)(NCCNc1nccc(-c2c(-c3cccc(F)c3)nc3occn23)n1)c1ccc(Br)cc1 | 62% (inactive)
19 | CCn1cc(C(=O)N/N=C/c2cccs2)c(=O)c2cc(F)c(N3CCNC(C)C3)c(F)c21 (stereo not given) | 87.2% (inactive)
20 | Cn1c(=O)c2[nH]c(N/N=C/c3ccccc3Br)nc2n(C)c1=O | 105% (inactive)
21 | CCCCCCNC(=O)Oc1ccc(/C(=C(/C)Cc2ccc(OC)cc2)c2ccc(OCCCN(C)C)cc2)cc1 | 37% (inactive)
22 | O=C(OCc1ccc2cccc(O)c2n1)N1CCN(C(=O)c2cc3cc(F)ccc3[nH]2)CC1 | -99.8% (active)
23 | CC(=O)[C@@H]1CCC=C2CC[C@]3(C)[C@@H](CC[C@@H]4[C@@]5(C)CCCNC(C)(C)[C@@H]5CC[C@]43C)[C@H]21 | -82.4% (active)
24 | O=c1oc2ccc([N+](=O)[O-])cc2cc1Br | 117% (inactive)
25 | S=C(Nc1ccc(-c2nc(N3CCOCC3)c3cccn3n2)cc1)Nc1cccnc1 | 37.3% (inactive)

Row | SMILES | growth
26 | O=C1/C(=C/c2ccc(-c3ccc(Br)cc3)o2)SC(=S)N1CCc1ccc(O)cc1 | 83.9% (inactive)
27 | CCOC(=O)CSc1ncnc2c1c(-c1ccccc1)c(-c1ccccc1)n2-c1ccc(C)cc1 | 90.7% (inactive)
28 | CCNc1cc(-c2cccc(OC(F)(F)F)c2)nc2ccc(N3CCCC3)cc12 | -12.7% (active)
29 | CCCCNC(=O)Oc1ccc(/C(=C(/CC)Cc2ccccc2)c2ccc(OCCN3CCCCCC3)cc2)cc1 | 66.4% (inactive)
30 | COc1ccc(-c2nc3c(c(-c4ccccc4)nn3-c3ccccc3)c(-c3ccc(N4CCOCC4)cc3)c2C#N)cc1 | 104% (inactive)
31 | COc1cc(-c2csc(NC(=O)c3cc(-n4cnc(C)c4)cc(C(F)(F)F)c3)n2)cc(OC)c1OC | 54.3% (inactive)
32 | COc1cc(CNS(=O)(=O)c2ccc(C)cc2)ccc1OCc1cn(-c2ccc(Br)cc2)nn1 | 98.4% (inactive)
33 | Nc1ncnc2c1N=C(c1ccc3c(c1)OCO3)CC(c1ccc([N+](=O)[O-])cc1)N2 (stereo not given) | 82.4% (inactive)
34 | COc1ccc(-c2nc3c(c(-c4ccccc4)nn3-c3ccccc3)c(-c3ccc(N4CCN(C)CC4)cc3)c2C#N)cc1 | 95.3% (inactive)
35 | CCOC(=O)C(=Cc1cccc(Cl)c1)C(=O)OCC | -72.9% (active)
36 | O=C1NC(=O)c2c1c1c3ccccc3ccc1c1[nH]c3ccc(Br)cc3c21 | 1.55% (active)
37 | CC1(c2ccccc2O)NN=C(/N=C/c2cccc([N+](=O)[O-])c2)N1C(Cc1c[nH]c2ccccc12)C(=O)O (stereo not given) | 91.1% (inactive)
38 | CCOP(=O)(OCC)c1nc(-c2ccccc2)oc1NCc1cccnc1 | 103% (inactive)
39 | CCOC(=O)c1cn2ncnc(Oc3ccc(NC(=O)NC4CCCCC4)c(Cl)c3)c2c1C | 61.5% (inactive)
40 | COC(=O)c1cc(-c2ccccc2)[nH]c1N/N=C/c1c(Cl)cccc1Cl | 44% (inactive)
41 | COc1ccc(-c2nnc(-c3ccc4c(c3)nc(-c3ccncc3)n4C3CCCCC3)o2)cc1 | 89.2% (inactive)
42 | CC(C)(C)c1cc(-c2nc3ccc(N4CCN(S(C)(=O)=O)CC4)cc3[nH]2)cc(C(C)(C)C)c1O | 72.4% (inactive)
43 | CCCCN1C(=O)/C(=c2\sc3n(c2=O)C2C(NN=3)N(CC)C(=O)N2CC)c2ccccc21 (stereo not given) | 23.9% (inactive)
44 | N#Cc1nn(-c2cc(=O)[nH]c3ccc(Cl)cc23)c(N)c1C#N | 92.7% (inactive)
45 | Cc1ccc(-n2c(=S)[nH]c3sc4c(c3c2=O)CCC(=O)C4)cc1 | 39.4% (inactive)
